Data from PubChem BioAssay (Tox21).
Records with an inconclusive call do not appear. Active and inactive are the calls of the source. Unless noted, calls come from the whole dose curve; as a rule, active = well fitted curve in the direction sought with a large enough effect in the repeat runs; inconclusive = weak or mixed curves; inactive = no such curve, though single readings can be large; an effect the other way counts as inactive or inconclusive.

Legend:
[1] = qHTS assay to identify aromatase inhibitors - cell viability counter screen (AID 743084);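 note: cells stimulated with testosterone during compound exposure; nearly all actives have a fitted effect of over 55% in size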
[2] = qHTS assay to identify small molecule that activate the aryl hydrocarbon receptor (AhR) signaling pathway - cell viability counter screen (AID 743086);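 note: HepG2 liver cells carrying the AhR DRE luciferase reporter; series mostly up to about 70 µM; nearly all actives have a fitted effect of over 45% in size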
Outline: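 Cytotoxicity counter screen: CellTiter-Fluor signal (30 min, 37 C) in 4000 HepG2 cells/well carrying the DRE-luciferase reporter, following 24 h compound exposure at 37 C.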

[3] = qHTS assay to identify small molecule antagonists of the peroxisome proliferator-activated receptor gamma (PPARg) signaling pathway - cell viability counter screen (AID 743194); note: nearly all actives have a fitted effect of over 55% in size
Outline: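 Viability was measured as CellTiter-Glo luminescence in GeneBLAzer PPARg UAS-bla HEK293H cells. These cells had been exposed 17 h at 37 C to compounds together with rosiglitazone at 50 nM final, with the beta-lactamase readout taken in the same wells.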

[4] = qHTS assay for small molecule agonists of the antioxidant response element (ARE) signaling pathway - cell viability counter screen (AID 743203; calls by dose curve; note: nearly all actives have a fitted effect of over 55% in size)
Outline: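 Following 16 hrs of compound treatment at 37C, HepG2 cells with an ARE-controlled beta-lactamase gene were lysed with CellTiter-Glo. Luminescence was read after 30 min at room temperature.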

[5] = qHTS assay for small molecule activators of the heat shock response signaling pathway - cell viability counter screen (AID 743209); note: nearly all actives have a fitted effect of over 50% in size
Outline: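 Readout: CellTiter-Glo luminescence, 30 min at room temperature. System: HSE-bla HeLa cells, 1500/well, plated overnight. Treatment: compounds in DMSO, 5 h at 37 C.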

[6] = qHTS assay for small molecule activators of the heat shock response signaling pathway (AID 743210; active = well fitted activation curve with a large enough effect in the signal ratio in the repeat runs, with a control signal flat, not every such curve was filed as active; the % refers to the signal ratio;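 note: HeLa cells with beta-lactamase reporter driven by heat shock elements; series mostly up to about 63 µM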)
Outline: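 In HSE-bla HeLa cells, 5 h compound incubation (37 C) precedes addition of LiveBLAzer B/G substrate; after 2.5 h at room temperature, fluorescence intensity indicates reporter induction.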

[7] = molecular target: Peroxisome proliferator-activated receptor delta (Homo sapiens) (UniProt Q03181); test: qHTS assay to identify small molecule agonists of the peroxisome proliferator-activated receptor delta (PPARd) signaling pathway (AID 743212; calls by dose curve)
Outline: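 HEK293H UAS-bla reporter cells, human PPARd system; compounds delivered in DMSO after 5 h plating, then at 37 C. Beta-lactamase FRET read, 2 h RT substrate step.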

[8] = qHTS assay to identify small molecule antagonists of the peroxisome proliferator-activated receptor delta (PPARd) signaling pathway - cell viability counter screen (AID 743213); note: nearly all actives have a fitted effect of over 50% in size
Outline: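 In this counter screen, HEK293H cells carrying a UAS-beta-lactamase reporter are co-treated with test compounds and 300 nM L165041 (final) for 17 h at 37 C; cell viability is quantified by CellTiter-Glo luminescence.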

[9] = molecular target: Bile acid receptor (Homo sapiens) (UniProt Q96RI1); test: qHTS assay to identify small molecule agonists of the farnesoid-X-receptor (FXR) signaling pathway (AID 743220; active = well fitted activation curve with a large enough effect in the signal ratio in the repeat runs, not every such curve was filed as active; the % refers to the signal ratio)
Outline: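 Beta-lactamase reporter under UAS control in GeneBLAzer FXR HEK 293T cells (5000/well) measured with LiveBLAzer FRET substrate after 2 h at room temperature. Compound exposure lasted 16 h at 37C.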

[10] = qHTS assay to identify small molecule antagonists of the farnesoid-X-receptor (FXR) signaling pathway - cell viability counter screen (AID 743221; active = well fitted cell-killing curve with a large enough effect in the repeat runs, not every such curve was filed as active; note: nearly all actives have a fitted effect of over 50% in size)
Outline: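 After a 5 h settling period, FXR-bla HEK 293T cells receive compound and chenodeoxycholic acid (50 uM final) and incubate 16 h at 37 C; CellTiter-Glo luminescence, read after 30 min at room temperature, reports cell viability.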

[11] = molecular target: Vitamin D3 receptor (Homo sapiens) (UniProt P11473); test: qHTS assay to identify small molecule agonists of the vitamin D receptor (VDR) signaling pathway (AID 743222; calls by dose curve)
Outline: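 In VDR-bla cells, compound-induced beta-lactamase expression is quantified by FRET substrate fluorescence. Treatment lasts 16 h at 37C; substrate develops 2 h at room temperature.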

[12] = qHTS assay for small molecule agonists of the antioxidant response element (ARE) signaling pathway (AID 743202; active = well fitted activation curve with a large enough effect in the signal ratio in the repeat runs, not every such curve was filed as active; the % refers to the signal ratio)
Outline: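 An ARE-responsive beta-lactamase gene stably integrated in HepG2 cells serves as reporter. After 5 h plating and 16 h compound incubation at 37 C, fluorescence of the B/G FRET substrate was measured.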

[13] = qHTS assay to identify small molecule agonists of the peroxisome proliferator-activated receptor delta (PPARd) signaling pathway - cell viability counter screen (AID 743211); note: nearly all actives have a fitted effect of over 55% in size
Outline: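 qHTS cell viability: PPARd-bla HEK293H; 17 h cpd, 37C; CellTiter-Glo, luminescence at 30 min RT.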

[14] = molecular target: Bile acid receptor (Homo sapiens) (UniProt Q96RI1); test: qHTS assay to identify small molecule antagonists of the farnesoid-X-receptor (FXR) signaling pathway (AID 743217; active = well fitted inhibition curve with a large enough effect in the signal ratio in the repeat runs, not every such curve was filed as active; the % refers to the signal ratio)
Outline: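 GeneBLAzer FXR-UAS-bla HEK 293T, CDCA-stimulated (50 uM final). Compound treatment 16 h, 37 °C. Detection: beta-lactamase cleavage of B/G FRET substrate, fluorescence.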

[15] = qHTS assay to identify small molecule agonists of the farnesoid-X-receptor (FXR) signaling pathway - cell viability counter screen (AID 743218); note: nearly all actives have a fitted effect of over 45% in size
Outline: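 Parallel cytotoxicity test: compound-treated (16 h, 37 C) HEK 293T FXR-bla reporter cells were lysed with CellTiter-Glo and luminescence recorded.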

[16] = molecular target: Vitamin D3 receptor (Homo sapiens) (UniProt P11473); test: qHTS assay to identify small molecule antagonists of the vitamin D receptor (VDR) signaling pathway (AID 743223; active = well fitted inhibition curve with a large enough effect in the signal ratio in the repeat runs, not every such curve was filed as active; the % refers to the signal ratio)
Outline: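 Reporter line VDR-bla; stimulus 1alpha,25-(OH)2 vitamin D3, 3 nM final; compound co-addition, 16 h 37C/5% CO2; LiveBLAzer B/G substrate 2 h RT; fluorescence intensity.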

[17] = molecular target: Peroxisome proliferator-activated receptor gamma (Homo sapiens) (UniProt P37231); test: qHTS assay to identify small molecule antagonists of the peroxisome proliferator-activated receptor gamma (PPARg) signaling pathway (AID 743191; calls by dose curve; note: series mostly up to about 63 µM; nearly all actives have a fitted effect of over 30% in size)
Outline: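 Beta-lactamase reporter under UAS control in HEK293H PPARg-bla cells; compound treatment 17 h at 37C. Read-out: fluorescence intensity after 1 h room-temperature incubation with LiveBLAzer B/G FRET substrate.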

[18] = molecular target: Peroxisome proliferator-activated receptor delta (Homo sapiens) (UniProt Q03181); test: qHTS assay to identify small molecule antagonists of the peroxisome proliferator-activated receptor delta (PPARd) signaling pathway (AID 743215; active = well fitted inhibition curve with a large enough effect in the signal ratio in the repeat runs, not every such curve was filed as active; the % refers to the signal ratio;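 note: cells stimulated with agonist L165041 at 300 nM final during compound exposure; series mostly up to about 62 µM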)
Outline: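 HEK293H UAS-bla, PPARd; agonist L165041 300 nM final with cpd in DMSO; 37 C 17 h; FRET substrate, RT 2 h; fluorescence intensity.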

[19] = molecular target: Aryl hydrocarbon receptor (Homo sapiens) (UniProt P35869); test: qHTS assay to identify small molecule that activate the aryl hydrocarbon receptor (AhR) signaling pathway (AID 743085);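 note: HG2L7.5c1 human HepG2 liver cells with stably integrated DRE-driven firefly reporter; series mostly up to about 70 µM; nearly all actives have a fitted effect of over 15% in size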
Outline: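 AhR agonist activity is inferred from enhanced light output of a DRE-controlled firefly luciferase reporter in HepG2 cells, measured with ONE-Glo following 24 h treatment at 37C.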

[20] = molecular target: Peroxisome proliferator-activated receptor gamma (Homo sapiens) (UniProt P37231); test: qHTS assay to identify small molecule agonists of the peroxisome proliferator-activated receptor gamma (PPARg) signaling pathway (AID 743094; active = well fitted activation curve with a large enough effect in the signal ratio in the repeat runs, not every such curve was filed as active; the % refers to the signal ratio)
Outline: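 Compounds dissolved in DMSO were added to PPARg UAS-bla HEK293H cells for 17 h at 37C, and reporter expression was quantified by fluorescence intensity after 1 h with LiveBLAzer B/G FRET substrate.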

Measured: Potency

Bile acid receptor (Homo sapiens), sequence (Q96RI1 whole entry, looked up): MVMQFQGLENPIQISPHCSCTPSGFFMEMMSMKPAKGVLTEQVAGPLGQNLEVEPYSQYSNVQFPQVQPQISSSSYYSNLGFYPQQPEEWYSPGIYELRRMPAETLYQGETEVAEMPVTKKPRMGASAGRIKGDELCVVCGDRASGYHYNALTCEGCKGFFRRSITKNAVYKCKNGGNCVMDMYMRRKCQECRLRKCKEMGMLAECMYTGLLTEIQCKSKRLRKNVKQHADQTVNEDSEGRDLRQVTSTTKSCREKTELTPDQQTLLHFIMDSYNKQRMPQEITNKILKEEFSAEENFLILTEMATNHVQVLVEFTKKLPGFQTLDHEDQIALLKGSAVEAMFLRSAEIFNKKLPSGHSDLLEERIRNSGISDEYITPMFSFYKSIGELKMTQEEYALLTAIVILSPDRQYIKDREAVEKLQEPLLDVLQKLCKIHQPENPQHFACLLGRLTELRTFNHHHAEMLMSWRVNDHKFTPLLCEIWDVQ
Vitamin D3 receptor (Homo sapiens), sequence (P11473 whole entry, looked up): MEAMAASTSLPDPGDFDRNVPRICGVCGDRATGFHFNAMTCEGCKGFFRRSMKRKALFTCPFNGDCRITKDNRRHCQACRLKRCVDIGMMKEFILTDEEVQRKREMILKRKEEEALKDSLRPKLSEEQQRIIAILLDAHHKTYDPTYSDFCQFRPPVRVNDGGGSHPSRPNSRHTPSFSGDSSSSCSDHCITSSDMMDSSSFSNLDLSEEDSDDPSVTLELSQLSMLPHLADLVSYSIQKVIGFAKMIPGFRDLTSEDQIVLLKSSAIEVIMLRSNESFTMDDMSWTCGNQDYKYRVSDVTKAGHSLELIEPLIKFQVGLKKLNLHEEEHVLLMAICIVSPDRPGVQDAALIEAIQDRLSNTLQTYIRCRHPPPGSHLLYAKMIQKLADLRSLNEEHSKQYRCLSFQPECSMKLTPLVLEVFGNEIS
Peroxisome proliferator-activated receptor delta (Homo sapiens), sequence (Q03181 whole entry, looked up): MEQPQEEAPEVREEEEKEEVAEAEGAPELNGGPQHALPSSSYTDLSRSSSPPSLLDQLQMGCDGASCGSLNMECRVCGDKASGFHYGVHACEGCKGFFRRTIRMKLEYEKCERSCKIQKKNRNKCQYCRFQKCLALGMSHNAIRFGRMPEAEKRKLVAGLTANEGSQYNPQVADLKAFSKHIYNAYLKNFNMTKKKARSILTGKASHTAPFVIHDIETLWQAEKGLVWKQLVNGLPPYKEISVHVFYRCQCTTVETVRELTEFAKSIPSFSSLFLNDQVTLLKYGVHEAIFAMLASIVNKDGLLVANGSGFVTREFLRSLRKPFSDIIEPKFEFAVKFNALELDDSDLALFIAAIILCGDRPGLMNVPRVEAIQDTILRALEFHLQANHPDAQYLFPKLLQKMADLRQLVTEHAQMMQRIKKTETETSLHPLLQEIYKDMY
Peroxisome proliferator-activated receptor gamma (Homo sapiens), sequence (P37231 whole entry, looked up): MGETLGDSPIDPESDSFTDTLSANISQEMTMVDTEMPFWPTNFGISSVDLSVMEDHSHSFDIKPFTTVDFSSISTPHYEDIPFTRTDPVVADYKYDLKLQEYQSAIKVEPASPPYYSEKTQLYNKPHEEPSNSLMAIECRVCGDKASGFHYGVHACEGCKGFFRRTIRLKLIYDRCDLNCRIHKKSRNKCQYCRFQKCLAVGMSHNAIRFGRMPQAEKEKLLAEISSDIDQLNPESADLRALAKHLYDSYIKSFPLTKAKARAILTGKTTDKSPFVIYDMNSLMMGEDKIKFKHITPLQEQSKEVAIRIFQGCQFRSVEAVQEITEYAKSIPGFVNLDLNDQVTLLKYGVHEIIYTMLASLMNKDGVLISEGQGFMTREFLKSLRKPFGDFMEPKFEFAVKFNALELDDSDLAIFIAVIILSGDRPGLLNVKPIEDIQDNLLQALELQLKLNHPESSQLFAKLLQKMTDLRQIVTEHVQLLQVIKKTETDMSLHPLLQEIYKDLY
Aryl hydrocarbon receptor (Homo sapiens), sequence (P35869 whole entry, looked up): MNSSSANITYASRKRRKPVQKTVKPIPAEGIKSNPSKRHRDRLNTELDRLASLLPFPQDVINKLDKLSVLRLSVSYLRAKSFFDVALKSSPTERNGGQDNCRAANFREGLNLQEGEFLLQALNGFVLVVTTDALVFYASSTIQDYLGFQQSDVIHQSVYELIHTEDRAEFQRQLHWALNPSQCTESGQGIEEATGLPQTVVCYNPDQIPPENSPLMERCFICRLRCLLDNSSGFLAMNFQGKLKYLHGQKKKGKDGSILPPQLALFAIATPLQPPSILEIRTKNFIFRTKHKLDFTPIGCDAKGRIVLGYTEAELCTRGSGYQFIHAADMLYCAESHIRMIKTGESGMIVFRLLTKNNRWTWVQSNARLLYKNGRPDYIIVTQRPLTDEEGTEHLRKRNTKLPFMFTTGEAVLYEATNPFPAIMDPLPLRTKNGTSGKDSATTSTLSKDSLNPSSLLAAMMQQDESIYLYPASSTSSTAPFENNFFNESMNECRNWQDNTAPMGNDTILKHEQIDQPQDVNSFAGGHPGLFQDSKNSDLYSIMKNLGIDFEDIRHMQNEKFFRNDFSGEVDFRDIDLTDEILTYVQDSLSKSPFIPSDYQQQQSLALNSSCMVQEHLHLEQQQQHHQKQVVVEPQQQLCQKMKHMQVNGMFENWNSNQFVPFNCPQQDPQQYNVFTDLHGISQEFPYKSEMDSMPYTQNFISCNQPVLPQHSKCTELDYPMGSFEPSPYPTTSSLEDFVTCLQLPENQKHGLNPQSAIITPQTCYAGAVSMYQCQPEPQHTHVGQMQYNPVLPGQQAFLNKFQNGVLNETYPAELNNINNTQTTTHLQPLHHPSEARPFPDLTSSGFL

O=S(=O)(c1cccc2cnccc12)N1CCCNCC1
inactive: [1] | [2] | [3] | [4] | [5] | [6] | [7] | [8] | [9] | [10] | [11]

CCn1c(=O)c2c(nc(/C=C/c3ccc(OC)c(OC)c3)n2C)n(CC)c1=O
not listed: [1] | [2] | [11] | [17] | [18] | [19] | [20]
inactive: all other assays above

CC(C)CCCC(C)NCCC(C)C (centres undefined)
not listed: [1] | [2] | [3] | [9] | [12] | [14] | [19] | [20]
inactive: all other assays above

CCCCC=O
inactive: [3] | [12] | [4] | [5] | [6] | [13] | [8] | [15] | [9] | [10] | [16]

Cc1c(F)cc2c(=O)c(C(=O)O)cn3c2c1CCC3C (centres undefined)
inactive: [12] | [4] | [5] | [6] | [13] | [7] | [8] | [15] | [10] | [11] | [16]

O=c1[nH]c2ccccc2c(=O)n1CCCl
inactive: [4] | [5] | [6] | [13] | [7] | [8] | [18] | [15] | [10] | [11] | [16]

O=C(CCOCCOCCOCCOCCC(=O)Nc1c(I)cc(I)c(C(=O)O)c1I)Nc1c(I)cc(I)c(C(=O)O)c1I
inactive: [3] | [12] | [4] | [5] | [6] | [13] | [8] | [15] | [10] | [11] | [16]

O=C1CC2(CCCC2)CC(=O)N1
not listed: [1] | [2] | [19] | [20]
inactive: all other assays above

Nc1ncnc2c1ncn2Cc1c(F)cccc1Cl
inactive: [17] | [3] | [12] | [4] | [5] | [6] | [13] | [7] | [15] | [10] | [16]

CCN1CCN(c2cc3c(cc2F)c(=O)c(C(=O)O)cn3C2CC2)CC1
not listed: [1] | [3] | [9] | [13] | [14] | [17] | [18]
inactive: all other assays above

C=CCOCC(O)CS(=O)(=O)O (centres undefined)
not listed: [2] | [9] | [14] | [16] | [17] | [19]
inactive: all other assays above

CN(C)N=Nc1ccccc1
not listed: [1] | [2] | [9] | [11] | [14] | [17] | [19] | [20]
inactive: all other assays above

Cc1ccccc1C(=O)O
not listed: [1] | [6] | [9] | [11] | [14]
inactive: all other assays above

CC(C)(C)C(=O)/C=C/c1ccc(Cl)cc1
not listed: [1] | [6] | [7] | [12] | [15] | [16] | [17] | [18]
inactive: all other assays above

CCN1CCCC(OC(=O)C(c2ccccc2)c2ccccc2)C1 (centres undefined)
not listed: [1] | [11] | [14] | [16]
inactive: all other assays above
